# Source: PubChem BioAssay AID504466 (National Center for Advancing Translational Sciences (NCATS), 2011)
# Hit rate of the full screen: of about 330,000 compounds, about 4,200 (1.3%) were called active. Entries that show only a call come without a potency. Inconclusive results (about 6%) are left out. The call rests on the fitted dose curve; in most records, active means well fitted activation curve with a large enough effect; inconclusive means small, poorly fitted or top-dose-only effect; inactive means no such curve, though single readings can be large or run the other way. The full list was thinned out, with actives kept by preference.
# Test: qHTS screen for small molecules that induce genotoxicity in human embryonic kidney (HEK293T) cells expressing luciferase-tagged ELG1; further: nearly all actives have a fitted effect of over 60% in size
# Conditions: HEK293T ELG1-luciferase reporter, luminescence, 16 h; series mostly up to 46 µM
# Method in brief: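 Quantitative HTS format in 1536-well plates. HEK293T ELG1-luciferase reporter cells receive test compound and are incubated 16 hr at 37 °C, 5% CO2; ONE-Glo added, 30 min room temperature, then luminescence read.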
# Potency means the concentration at half of the fitted maximal effect.
row,SMILES,Potency
1,N#CC(Cc1cc2ccccc2n1S(=O)(=O)c1ccccc1)OCc1ccccc1 (centres undefined),inactive
2,CCOC(=O)COc1cc(O)c2c(=O)cc(-c3ccccc3)oc2c1,inactive
3,O=C(NCc1ccc2c(c1)OCO2)c1cc([N+](=O)[O-])ccc1N1CCOCC1,inactive
4,COCCn1c(C)cc(C(=O)CN2c3cccc4cccc(c34)S2(=O)=O)c1C,inactive
5,COc1ccc(C(=O)Nc2ccccc2C(=O)N/N=C/c2ccc(O)c(OC)c2)cc1,inactive
6,O=c1c2c(nc3n1CCCCC3)sc1c(O)cccc12,2.06 µM (active)
7,Cc1ccoc1C(=O)Nc1cccc(Oc2ccccc2)c1,9.2 µM (active)
8,COc1ccc(Br)cc1C(=O)NC(=S)Nc1cc(-c2nc3ccccc3[nH]2)ccc1C,inactive
9,COc1ccc(S(=O)(=O)N2CCCCCC2)cc1NC(=O)Cc1ccc(OC)c(OC)c1,inactive
10,Cc1ccc(C(=O)NNC(=O)CSc2nnc3ccccn23)cc1,inactive
11,CC(C)Sc1ncnc2c1cnn2-c1ccccc1,8.2 µM (active)
12,N#C/C(=C1/CCCN1)c1ccccn1,inactive
13,CCCC(CNC(=O)COC(=O)C1=NNC(=O)CC1)c1ccc(Cl)cc1Cl (centres undefined),inactive
14,COc1ccc(N=Cc2c(O)[nH]c3ccccc23)cc1OC,14.6 µM (active)
15,CC(=O)c1ccc2c(ccc3ccccc32)c1,23.1 µM (active)
16,CC(C)(C)OC(=O)CNC(=O)c1[nH]cnc1C(=O)N[C@@H](CCCCN)C(=O)OC(C)(C)C,inactive
17,O=C(Nc1ccccc1)c1ccc2c(c1)OCO2,9.2 µM (active)
18,CCN1C[C@@H]2[C@@H]3C(=O)N(Cc4ccccc4)C(=O)[C@@H]3[C@](Cc3ccccc3)(C(=O)OC)N2C1=NC1CCCCC1,inactive
19,O=c1oc2ccccc2cc1-c1cn(-c2ccccc2)c(=S)[nH]1,0.0461 µM (active)
20,N#CNC1=NCN(CCc2ccccc2)CN1,inactive
21,CCOC(=O)c1c(N)nn(C(=O)c2ccccc2)c1-c1ccccc1,inactive
22,COC(=O)[C@]1(Cc2ccccc2)N[C@H](CN(C)S(=O)(=O)c2ccc(F)cc2)[C@@H]2C(=O)N(Cc3ccccc3)C(=O)[C@@H]21,inactive
23,C[C@@H]1CN([C@@H](C)CO)C(=O)c2cccc(NS(=O)(=O)c3ccc(F)cc3)c2O[C@H]1CN(C)C(=O)NC1CCCCC1,inactive
24,COc1ccccc1N(CC(=O)Nc1ccc(C)cc1Cl)S(=O)(=O)c1cccs1,inactive
25,COc1ccc(NC(=S)N2CCc3cc(OC)c(OC)cc3C2)cc1,inactive
26,CSCC[C@H](NC(=O)OC(C)(C)C)C(=O)N/N=C/c1cc2ccc(C)cc2nc1Cl,inactive

row,SMILES,Potency
1,Cc1ccc(-c2csc(NC3OC(=O)c4ccccc43)n2)cc1 (centres undefined),inactive
2,Cc1cccc(-n2ncc3c(=O)[nH]c(SCC(=O)Nc4cc(C)on4)nc32)c1,inactive
3,COc1ccc2c(CC(=O)NNC(=O)c3ccccc3F)coc2c1,inactive
4,COC(=O)c1oc2ccc(Br)cc2c1NC(C)=O,inactive
5,COc1ccccc1CNC(=O)c1ccc(Cl)c(S(=O)(=O)N2CCCC2)c1,inactive
6,COc1cccc(C(=O)Nc2cccnc2)c1OC,inactive
7,Cc1c(NC(=O)CN(C)CC(=O)Nc2ccc(F)c(F)c2F)c(=O)n(-c2ccccc2)n1C,inactive
8,CCc1ccc2oc(-c3ccc(N)cc3)nc2c1,0.206 µM (active)
9,C=CCNC(=O)c1cc(-c2ccccc2O)on1,18.4 µM (active)
10,CC1CCCC(NC(=O)c2cc(S(=O)(=O)N3CCCCC3)ccc2Cl)C1C (centres undefined),inactive
11,CCC(C)N(C)C1CCN(C(=S)Nc2ccc(OC)cc2)CC1 (centres undefined),inactive
12,O=C(Nc1cccnc1Cl)c1cc(-c2cccc(Cl)c2)on1,inactive
13,Cc1ccccc1SCC(=O)OCC(=O)N1CC(=O)Nc2ccccc21,inactive
14,Cc1cc(N)n2nc(-c3ccc(C(C)(C)C)cc3)cc2n1,0.411 µM (active)
15,COc1ccc(-c2csc(NC(=O)COC(=O)Cc3ccc(Cl)cc3Cl)n2)cc1,23.1 µM (active)
16,CC(=O)Nc1ccccc1NC(=O)c1cc(C)cc(C)c1,inactive
17,COc1ccc(-c2nnc(SCc3cccnc3)o2)cc1,inactive
18,Cc1ccc(N2CCN(/N=C/c3cccs3)CC2)cc1,inactive
19,COc1cc(/C=N/Nc2nn3cnnc3c3ccccc23)cc(OC)c1OC,inactive
20,CC(C)(C)OC(=O)N/N=C/c1ccc(C(=O)O)cc1,inactive
21,O=C(CSc1nc2ccccc2c(=O)n1Cc1ccc(F)cc1)NCC1CCCO1 (centres undefined),inactive
22,CCN(CC)S(=O)(=O)c1ccc(N2CCCC2)c(NC(=O)c2ccc([N+](=O)[O-])o2)c1,inactive
23,CC1CCCCC1NC(=O)Cn1cnc2c1c(=O)n(C)c(=O)n2C (centres undefined),inactive
24,O=C(COC(=O)CN1C(=O)C2CCCCC2C1=O)Nc1ccc(F)c(F)c1F (centres undefined),inactive
25,O=C(c1ccc(S(=O)(=O)NCc2ccco2)cc1)N1CCN(c2ccccc2)CC1,inactive
26,COc1ccc(C2(c3ccc(OC)cc3)NC(=O)N(CC(=O)Nc3cc(C)on3)C2=O)cc1,inactive

row,SMILES,Potency
1,Cc1ccc(-n2nc3ccc(NC(=O)/C=C/c4ccco4)cc3n2)cc1C,inactive
2,CC1(C)Cc2ccccc2/C(=C/C(=O)c2ccccc2)N1,inactive
3,CC[C@]12c3[nH]c4ccc(Cl)cc4c3CCN1C(=O)[C@@H](CC(=O)NCCCOC)C[C@@H]2C(=O)N1CCN(C(=O)c2ccco2)CC1,inactive
4,CC(C)n1cnc2c(NCc3ccccc3)cc(OCC3CCN(C)CC3)cc21,inactive
5,Nn1c(SCC(=O)Nc2ccc3c(c2)CCC3)nnc1C1CC1,inactive
6,Cc1ccc(S(=O)(=O)N2[C@@H](c3ccc(Br)cc3)C(C(=O)O)=C[C@H]2CC2CCCC2)cc1,inactive
7,Cc1ccc2nc(-c3ccc(SCC(=O)Nc4cc(C)on4)nc3)[nH]c2c1,1.84 µM (active)
8,COc1ccc2oc(=O)c(C(=O)N3CCCC3)cc2c1,inactive
9,O=C(Nc1nnc(-c2ccccc2)o1)c1cccc(S(=O)(=O)N2CCOCC2)c1,inactive
10,Cc1ccc(-n2c(SCC(=O)N3CCC(C(=O)O)CC3)nc3ccccc3c2=O)cc1C,14.6 µM (active)
11,CCCCCOC(=O)NCCOC(=O)Nc1ccc(C(=O)OCC)cc1,inactive
12,C/C=C/c1ccc(OCC(=O)NNC(=O)CN(C)S(=O)(=O)c2ccc(C)cc2)c(OC)c1,inactive
13,COc1ccccc1-c1nnc(NC(=O)c2ccc3ncsc3c2)o1,inactive
14,CC(=NNC(=O)c1ccc2nc[nH]c2c1)c1ccc(Br)cc1,inactive
15,CC(=O)Nc1cccc(C(=O)OCC(=O)NCc2cc(C)c(O)c(C)c2)c1,14.6 µM (active)
16,COc1cc(C(=O)NC2CCN(C)CC2)ccc1Nc1ncc2c(n1)N(C1CCC(O)CC1)CCC(=O)N2C (centres undefined),inactive
17,Cc1ccc(S(=O)(=O)N2C[C@@H]3CCCC[C@@H]3[C@@H](C)[C@H]2c2cn(Cc3ccccc3)c3ccc(F)cc23)cc1,inactive
18,O=C1CCC/C=C\C[C@@H](CC(=O)N(CCO)Cc2ccccc2)C(=O)NCCO1,inactive
19,c1coc(CNc2ncnc3ccccc23)c1,inactive
20,N#CCCN(C(=O)COC(=O)c1ccc2c(c1)OCCO2)c1ccccc1,inactive
21,O=C(COC(=O)c1ccccc1)Nc1ccccc1Sc1ccccc1,inactive
22,N#Cc1ccccc1NC(=O)c1cccc(COc2ccc(Cl)cc2Cl)c1,0.461 µM (active)
23,COc1ccc(CNC(=O)C[C@H]2C[C@H](C(=O)N3CCOCC3)[C@@]3(CCC4CCCC4)c4[nH]c5ccc(Cl)cc5c4CCN3C2=O)cc1OC,inactive
24,CCCOC(=O)Nc1ccccc1C(N)=O,inactive
25,O=C(COc1ccc(Br)cc1F)NCC1(N2CCCCC2)CCCCC1,inactive
26,Cc1ccc(C(=O)Nc2ccc3c(c2)OCCO3)cc1S(=O)(=O)N1CCOCC1,inactive

row,SMILES,Potency
1,COCCNC(=O)COc1ccccc1C,inactive
2,C=CC(COCc1ccccc1)N(CC(=O)OC)S(=O)(=O)c1cc(Br)ccc1OC (centres undefined),inactive
3,Cc1cc(NC(=O)c2ccco2)c(=O)n(Cc2c(F)cccc2Cl)c1,inactive
4,COc1cccc(/C=C2\C=C(c3ccc(C)cc3)OC2=O)c1OC(C)=O,inactive
5,CN(Cc1ccc(CNC[C@H]2O[C@@H](n3cnc4c(N)ncnc43)[C@H](O)[C@@H]2O)o1)S(C)(=O)=O,inactive
6,Nc1ccc(C(=O)Nc2ccccc2N)cc1,14.6 µM (active)
7,N#CCC(=O)Nc1ccc(C(=O)OCC(=O)Nc2sc3c(c2C#N)CCCC3)cc1,inactive
8,O=C(NCCc1cccc(F)c1)C1CCCN(c2nc3ccccc3s2)C1 (centres undefined),inactive
9,COc1ccccc1N(CC(=O)N/N=C(\C)c1ccccc1O)S(=O)(=O)c1ccc(C)cc1,inactive
10,CC(C)C(=O)Nc1cccc(C(=O)Nc2ccc3c(c2)OCO3)c1,6.51 µM (active)
11,CCn1c(SCc2ccccc2)nc2cc(OC)c(OC)cc2c1=O,inactive
12,Cc1cccc(N2O[C@H]3C=CC2CCCC3)n1,inactive
13,O=C(C[n+]1cc(Br)cc2ccccc21)c1ccc(F)cc1,inactive
14,O=C(NCCCn1ccnc1)c1cc(-c2ccccc2)on1,14.6 µM (active)
15,O=C(CSCc1ccc(Cl)cc1)N1CCCCC1,8.91 µM (active)
16,Cc1nn(-c2ccccc2)nc1C(=O)OCC(=O)N1CCCCC1C (centres undefined),inactive
17,CC(C)n1cnc2c(NCc3ccccc3)cc(N[C@@H](CO)Cc3ccccc3)cc21,inactive
18,CCCCNC(=O)C(C)N(CCN(C)C)C(=O)CCCCCN1C(=O)NC(c2ccc(Cl)cc2)C(C(=O)OCc2ccccc2)=C1C (centres undefined),inactive
19,Cc1ccc(C(=O)NNC(=O)c2ccncc2)cc1S(=O)(=O)N1CCCCC1,inactive
20,CCCc1cc(C(=O)Nc2ccc(Cl)cn2)cs1,2.31 µM (active)
21,CC[C@@]1(C(=O)OC)N[C@H](CN(C)C(C)=O)[C@@H]2C(=O)N(C)C(=O)[C@@H]21,inactive
22,NC(=O)Nc1ccc(C(=O)OCC(=O)NC2CCCc3ccccc32)cc1 (centres undefined),inactive
23,CC(=O)Nc1ccc(S(=O)(=O)NCCC(=O)N2CCN(c3ccccc3Cl)CC2)cc1,inactive
24,CS(=O)(=O)N1CCc2nc(-c3ccccc3)sc2C1,9.2 µM (active)
25,CN(CC(=O)O)C(=O)c1ccccc1,inactive
26,Cc1csc(NC(=O)c2ccc(-c3ccc(Cl)cc3Cl)o2)n1,inactive
